Results published in paper PMC7822874, “Chemoprotective antimalarials identified through quantitative high-throughput screening of Plasmodium blood and liver stage parasites” (Scientific Reports, 2021).
Like-named read-outs stand apart in the source and are kept apart here.

Test system: P. berghei-ANKA-GFP-LucCON liver stage parasites in HepG2-A16-CD81EGFP cells
Settings: 48 h

SMILES | % viability (1 µM) | % viability (3 µM)
COc1ccc(OCCn2cc(C(=O)c3ccco3)c3ccccc32)cc1 [NCGC00101886] | 1.363 | 1.13
COc1cccc(OCCn2cc(C(=O)c3ccco3)c3ccccc32)c1 [MLS000050800] | – | 1.234
